According to ChEMBL document CHEMBL4513216, “Probing the Open Global Health Chemical Diversity Library for Multistage-Active Starting Points for Next-Generation Antimalarials” (ACS Infect Dis, 2020):
In all, about 69,000 compounds went through this assay and about 8,600 (12%) showed an effect of 50% or more. Shown is part of a subset that was picked to be rich in strong results.

test system: Plasmodium berghei; test: Screen against P. berghei liver stage (PbLuc), transformed with Luciferase, at 10uM; format: functional, HepG2; conditions: tested at 10 uM

How did the INHIBITION turn out when Cc1cc(-n2cncn2)n2ncnc2n1 was run?
Its INHIBITION is 47.1%.

How did the INHIBITION turn out when COCCNC(=O)c1ccccc1-n1cc(CN)cn1 was run?
The INHIBITION was 17.1%.

For O=C(NCC1CCS(=O)(=O)C1)N1CCN(c2cnccn2)CC1 (configuration not stated), which INHIBITION is on record?
Its INHIBITION is 50.3%.

COCCN1C(=O)[C@]2(CC[C@@H]3CN(Cc4ccccc4F)C[C@@H]32)N=C1C was tested. Which INHIBITION did it give?
Its INHIBITION is 14.9%.

Which INHIBITION does the source give for O=S(=O)(C1CC1)N1C[C@H]2CCC[C@@]2(COCc2ccccn2)C1 here?
The INHIBITION was 43.9%.

Which INHIBITION does the source give for O=C(O)C1CC2(CCN(c3nccc4ccccc34)CC2)CN1 (configuration not stated) here?
Its INHIBITION is 93.1%.

How did the INHIBITION turn out when O=C(CCc1cc2n(n1)CCN(Cc1ccncc1)C2)N1CCCC1 was run?
Its INHIBITION is 33.5%.

Which INHIBITION does the source give for CCCc1nnc(NC(C)c2ccc3c(c2)OCCO3)o1 (configuration not stated) here?
Its INHIBITION is 53.9%.

For Cc1cccc(-n2ncc(C(=O)N3CCn4c(C)nnc4C3)c2C)c1, which INHIBITION is on record?
The INHIBITION was 60.6%.

Which INHIBITION does the source give for COc1ccc(CN(C)C(=O)CSc2nnc(N)s2)c(OC)c1OC here?
The INHIBITION was 18.9%.

With CCNC(=O)CCC(=O)NCC1(O)CCC(C(C)(C)C)CC1 (configuration not stated) as the molecule, how does the INHIBITION read?
The INHIBITION was -23.8%.

Which INHIBITION does the source give for CN1C[C@H]2N(c3ncccn3)CCC[C@@]2(C(=O)NCC2CC2)C1 here?
Its INHIBITION is 67.5%.

For Cn1cc(CC(=O)N2CCCC(c3cc(C(F)(F)F)[nH]n3)C2)cn1 (configuration not stated), which INHIBITION is on record?
The INHIBITION was 7.97%.

How did the INHIBITION turn out when N[C@@H]1c2ccccc2C2(CCN(c3cnc4ccccc4n3)CC2)[C@H]1O was run?
Its INHIBITION is 44.9%.

With CCN(CC1CCOC1)C(=O)Nc1ccc(N2CCCCC2)nc1 (configuration not stated) as the molecule, how does the INHIBITION read?
Its INHIBITION is -8.83%.

Which INHIBITION does the source give for Cc1nn2cnnc2c(C)c1CCC(=O)Nc1nnc(C(C)C)s1 here?
Its INHIBITION is -23.5%.

O=C([C@@H]1CC[C@@H]2[C@@H](CCN2Cc2cccs2)O1)N1CCCCO1 was tested. Which INHIBITION did it give?
The INHIBITION was -75.3%.

For O=C(N1CCCO1)[C@@]12CCO[C@@H]1CCN(Cc1ccsc1)C2, which INHIBITION is on record?
The INHIBITION was 14.5%.

Which INHIBITION does the source give for Cc1ccc(CN2CCC3(CC2)CC3CN(C)Cc2cccnc2)o1 (configuration not stated) here?
Its INHIBITION is -24.9%.

With Cc1nc(Nc2nncs2)cc(C2CNC2)n1 as the molecule, how does the INHIBITION read?
Its INHIBITION is 12.75%.

Cc1cc(CN2C[C@@H]3CC[C@H]2CN(Cc2[nH]cnc2C)C3)on1 was tested. Which INHIBITION did it give?
The INHIBITION was 62.1%.

For O=C(c1ccn(-c2ccccc2)n1)N1CCCC(n2cccn2)C1 (configuration not stated), which INHIBITION is on record?
The INHIBITION was 2.97%.

For N#CC(NC(=O)CCCOc1cccnc1)c1ccccc1Cl (configuration not stated), which INHIBITION is on record?
The INHIBITION was 40.9%.

For O=C(Cc1cccc(F)c1)N1CCc2ncnc(NC3CC3)c2CC1, which INHIBITION is on record?
Its INHIBITION is 14%.

With CNc1cccc(C2CCCN(C(=O)c3cccnc3)C2)n1 (configuration not stated) as the molecule, how does the INHIBITION read?
The INHIBITION was 35.2%.

Which INHIBITION does the source give for COc1cccc(N2CC3(CCN(Cc4nccn4C)C3)CC2=O)c1 (configuration not stated) here?
Its INHIBITION is 40.4%.

For Cc1noc(-c2ccc(N3CCN(Cc4ncccc4C)CC3)nc2)n1, which INHIBITION is on record?
Its INHIBITION is 17.1%.

Which INHIBITION does the source give for O=C(NCCc1nnc2n1CCCCC2)N1CCC2(CCCC2)CC1 here?
Its INHIBITION is -56.9%.

With CCCn1ncc(CN2C[C@@H]3CCCN3C[C@@H]2CCSC)c1C as the molecule, how does the INHIBITION read?
The INHIBITION was 57.4%.

For Cc1nc(CN2CCCC(CCc3c(F)cccc3F)C2)c[nH]1 (configuration not stated), which INHIBITION is on record?
Its INHIBITION is 25.1%.

With CC1CCCCN1CCNC(=O)c1scnc1Cl (configuration not stated) as the molecule, how does the INHIBITION read?
Its INHIBITION is 0.411%.

How did the INHIBITION turn out when CSCCC1c2nc[nH]c2CCN1Cc1ccnc2ccccc12 (configuration not stated) was run?
Its INHIBITION is -9.67%.

How did the INHIBITION turn out when Fc1cccc(CN2CCC(c3n[nH]c4ncccc34)CC2)c1F was run?
The INHIBITION was 42.6%.

With COC[C@]12COC[C@H]1CN(S(=O)(=O)c1cccnc1)C2 as the molecule, how does the INHIBITION read?
The INHIBITION was 33%.

With Cc1c[nH]c(C(=O)N2CCn3nc(C(=O)NC4CC4)cc3C2)n1 as the molecule, how does the INHIBITION read?
The INHIBITION was 53.7%.

Which INHIBITION does the source give for CCS(=O)(=O)N1C[C@@H](OCc2ccccn2)[C@@H]2OCCC[C@@H]21 here?
Its INHIBITION is 16.6%.

Which INHIBITION does the source give for N#Cc1ccc(N2CCC3(CCCN(c4ccccn4)C3)C2)nc1 (configuration not stated) here?
Its INHIBITION is 12.1%.

For CC(N)C(=O)N1CCC(Oc2cccc(C(F)(F)F)c2)CC1 (configuration not stated), which INHIBITION is on record?
The INHIBITION was 26.6%.

CC(Nc1nc2c(cnn2C)c(=O)[nH]1)c1ccc(F)cc1 (configuration not stated) was tested. Which INHIBITION did it give?
Its INHIBITION is 23.1%.

CC(C)n1cc(CN2CCCN(C(=O)c3ccco3)CC2)cn1 was tested. Which INHIBITION did it give?
The INHIBITION was 25.1%.

Cc1c(Cl)cccc1OCC(=O)NC1(C#N)CCSC1 (configuration not stated) was tested. Which INHIBITION did it give?
The INHIBITION was 87.2%.

Which INHIBITION does the source give for Cc1ccc(N2CCN(C(=O)[C@@H]3CCC(=O)N3)CC2=O)cc1 here?
The INHIBITION was 4.95%.

Which INHIBITION does the source give for CNC(=O)NC(=O)C(NCc1ccccc1)c1ccccc1 (configuration not stated) here?
The INHIBITION was 24.8%.

For O=C(NCCCC(=O)N1CCN(CC2CC2)c2ccccc21)C1CC1, which INHIBITION is on record?
The INHIBITION was 22.8%.

How did the INHIBITION turn out when CCc1ncc(C(=O)N2CC[C@H]3CC[C@@H](C2)N3C)cn1 was run?
Its INHIBITION is 61.4%.

How did the INHIBITION turn out when c1cnc2[nH]nc(C3CCN(Cc4ccsc4)CC3)c2c1 was run?
The INHIBITION was 22%.

With CC(C)c1nn(C)c(Cl)c1CNCC(=O)N1CCN(C)CC1 as the molecule, how does the INHIBITION read?
The INHIBITION was 26.4%.

For CNc1cccc(CC2COCCN(C(=O)c3cnn(C)c3)C2)n1 (configuration not stated), which INHIBITION is on record?
Its INHIBITION is 27.15%.

With COc1cccc(CNCc2ccc(F)cc2Cl)c1O as the molecule, how does the INHIBITION read?
The INHIBITION was -38%.

Cc1nc2sccn2c1CN(CCCN(C)C)Cc1ccco1 was tested. Which INHIBITION did it give?
Its INHIBITION is 33.5%.

How did the INHIBITION turn out when O=C(NC1CC1)c1cnc2n1CCCC2 was run?
Its INHIBITION is -40.6%.

O=C(COCC(F)(F)F)NS(=O)(=O)c1ccc2c(c1)OCCCO2 was tested. Which INHIBITION did it give?
Its INHIBITION is 63.5%.
